Data reported in PubChem BioAssay (Tox21).
Records with an inconclusive call do not appear. Where a call stands in place of a potency, no number is given. Activity calls are given as the source filed them. Calls follow the shape of the dose curve; as a rule, active = well fitted cell-killing curve with a large enough effect in the repeat runs; inconclusive = weak or mixed curves, or effect the other way; inactive = flat fitted curve, though single readings scatter.

Assay: qHTS assay to identify small molecule agonists of the estrogen receptor beta (ER-beta) signaling pathway - cell viability counter screen (AID 1259380); also: nearly all actives have a fitted effect of over 30% in size
Details: ER-beta-bla HEK293T viability, CellTiter-Glo luminescence, 16 h; series mostly up to 92.4 µM
Text: National Center for Advancing Translational Sciences [NCATS]
NIH Chemical Genomics Center [NCGC]
U.S. Environmental Protection Agency [EPA]
National Institutes of Environmental Health Sciences [NIEHS]
National Toxicology Program [NTP]
U.S. Food and Drug Administration [FDA]
Estrogen receptor (ER), a nuclear hormone receptor, plays an important role in development, metabolic homeostasis and reproduction. Two subtypes of ER, ER-alpha and ER-beta, have similar expression patterns with some uniqueness in both types. Endocrine disrupting chemicals (EDCs) and their interactions with steroid hormone receptors like ER causes disruption of normal endocrine function. To identify the compounds that activate ER signaling, an ER beta-UAS-bla GripTite cell line (Life Technologies, Madison, WI, USA) containing a beta-lactamase reporter gene under the control of an UAS response element was used to screen Tox21 10K compound library. The cytotoxicity of the Tox21 compound library against the ER-beta-bla cell line was tested in parallel by measuring the cell viability using CellTiter-Glo assay in the same wells.
Tox21 Assay Protocol Summary:
ER-beta-UAS-bla HEK293T cells were dispensed at 2,000 cells/5 uL of assay medium containing 2% charcoal stripped FBS per well into black wall/clear-bottom 1536-well plates using a Multidrop Combi (ThermoFisher Scientific, Waltham, MA) dispenser. After the assay plates were incubated at a 37C and 5% CO2 for 6 hr, 23 nL of compounds dissolved in DMSO, positive controls or DMSO only was transferred to the assay plate by a Pintool station (Kalypsys, San Diego, CA). The plates were incubated at 37C and 5% CO2 for 16 hr. Then 1 uL of LiveBLAzerTM B/G FRET substrate was added using a BioRAPTR FRD (Flying Reagent Dispenser, Aurora Discovery, San Diego, CA) and then the plates were incubated at room temperature for 2 hours, and fluorescence intensity was measured by an Envision plate reader (PerkinElmer, Shelton, CT). For cell viability readout that measures cytotoxicity, 4 uL/well of CellTiter-Glo reagent was added into the assay plates using a FRD. After 30 min incubation at room temperature, the luminescence intensity in the plates was measured using a ViewLux (PerkinElmer) plate reader.
Potency is read from the fitted curve at half-maximal effect.

| Compound | Potency | activity change, negative = cytotoxicity |
| --- | --- | --- |
| CNS(=O)(=O)Cc1ccc2[nH]cc(CCN(C)C)c2c1 | inactive |  |
| OC(CCN1CCCCC1)(c1ccccc1)C1CCCCC1 (stereo not given) | inactive |  |
| CCOc1ccc2[nH]cc(C(=O)NCc3ccccc3)c(=O)c2n1 | inactive |  |
| CC(=O)O[C@H]1C[C@@H]2CC[C@@H]3[C@H](CC[C@@]4(C)[C@H]3C[C@H]([N+]3(C)CCCCC3)[C@@H]4OC(C)=O)[C@@]2(C)C[C@@H]1N1CCCCC1 | inactive |  |
| CCCc1ccccc1 | inactive |  |
| OCCC1CCCCN1 (stereo not given) | inactive |  |
| Cn1c(N)nc2nc[nH]c2c1=O | inactive |  |
| O=c1c2ccccc2nnn1CCl | inactive |  |
| CC(C)(C)C(=O)OCOP(=O)(COCCn1cnc2c(N)ncnc21)OCOC(=O)C(C)(C)C | 9.44 µM (active) |  |
| Cc1ccc(O)c([C@H](CCN(C(C)C)C(C)C)c2ccccc2)c1 | 26.6 µM (active) |  |
| C=C(C)C(=O)OCCN(C)C | inactive |  |
| Cc1ccc2c(ccc3ccccc32)c1 | inactive |  |
| CCCCOC(O)CC (stereo not given) | inactive |  |
| Nc1cnn([C@@H]2O[C@H](CO)[C@@H](O)[C@H]2O)c(=O)n1 | inactive |  |
| Cc1ccc(C(C)c2ccc(C)c(C)c2)cc1C | inactive |  |
| S=C(S)NCCNC(=S)S | inactive |  |
| CNCC[C@@H](Oc1ccccc1C)c1ccccc1 | 26.6 µM (active) |  |
| CCCCCCCCCCCCCCCBr | inactive |  |
| CCOC(=O)C1=C(C)NC(C)=C(C(=O)OC)C1c1cccc([N+](=O)[O-])c1 (stereo not given) | inactive |  |
| C=CC[N+]1([C@H]2C[C@H]3[C@@H]4CC[C@H]5C[C@H](OC(C)=O)[C@@H](N6CCCCC6)C[C@]5(C)[C@H]4CC[C@]3(C)[C@H]2OC(=O)CC)CCCCC1 | inactive |  |

| Compound | Potency | activity change, negative = cytotoxicity |
| --- | --- | --- |
| COC(=O)CSc1cc(N=c2sc(=O)n3n2CCCC3)c(F)cc1Cl | inactive |  |
| CC(C(=O)O)c1ccc(C(=O)c2ccccc2)s1 (stereo not given) | inactive |  |
| C1CCC2OC2C1 (stereo not given) | inactive |  |
| CCN(CC)C(C)CN1c2ccccc2Sc2ccccc21 (stereo not given) | inactive |  |
| Nc1nc(N)c(-c2ccccc2)s1 | inactive |  |
| CCOC(=O)[C@H](CCc1ccccc1)N[C@H]1CCc2ccccc2N(CC(=O)O)C1=O | 11.9 µM (active) |  |
| CC[C@H](C)[C@@H](C(=O)O)n1sc2ccccc2c1=O | 54.5 µM (active) |  |
| COCCO | inactive |  |
| CC(C)(C)c1cc(CCC(=O)OCC(COC(=O)CCc2cc(C(C)(C)C)c(O)c(C(C)(C)C)c2)(COC(=O)CCc2cc(C(C)(C)C)c(O)c(C(C)(C)C)c2)COC(=O)CCc2cc(C(C)(C)C)c(O)c(C(C)(C)C)c2)cc(C(C)(C)C)c1O | inactive |  |
| COc1cc(C(C)(C)C)c(O)c(C(C)(C)C)c1 | inactive |  |
| CCOC(=O)CC(=O)c1cc(F)c(Cl)nc1Cl | inactive |  |
| Cc1ncsc1CCO | inactive |  |
| CC(C)c1ccccc1C(C)C | inactive |  |
| O=C(NN1CCCC1)NS(=O)(=O)c1ccc(Cl)cc1 | inactive |  |
| CCN(CCO)CCCC(C)Nc1ccnc2cc(Cl)ccc12 (stereo not given) |  | 3.81% [at 8.39 µM] (inactive) |
| CCOc1cc(OCC)c(C(=O)CCC(=O)O)cc1OCC | inactive |  |
| CCCCCCOC(=O)CCC | inactive |  |
| C=C(C)C(=O)OCCOc1ccccc1 | inactive |  |
| c1ccc(-c2nc[nH]c2-c2ccccc2)cc1 | inactive |  |
| NC(N)=N/N=C/c1c(Cl)cccc1Cl | 29.8 µM (active) |  |
